{
  "source": "paper PMC7819943",
  "about": "“Rice protein-binding microarrays: a tool to detect cis-acting elements near promoter regions in rice”",
  "note": "The full ranking holds about 35,000 sequences; the median of “fluorescence intensity (a.u.)” is about 10,000, and the highest 2% start at about 52,000. The full list was thinned out, with the highest values kept by preference.",
  "data": [
    {"target": "T1, OsWOX13 (Oryza sativa, UniProt Q5QMM3 1-267)", "T1 sequence": "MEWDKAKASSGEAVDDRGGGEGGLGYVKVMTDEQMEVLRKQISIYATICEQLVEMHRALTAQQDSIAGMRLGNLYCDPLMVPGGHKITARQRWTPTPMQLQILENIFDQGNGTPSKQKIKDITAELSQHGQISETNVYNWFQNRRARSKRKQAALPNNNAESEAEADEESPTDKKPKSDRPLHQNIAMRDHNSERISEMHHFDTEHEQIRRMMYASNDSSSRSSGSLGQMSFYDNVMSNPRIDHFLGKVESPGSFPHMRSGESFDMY", "test": "protein-binding microarray (RPBM); PBS, 2% BSA, 51.3 ng/ul salmon testes DNA, 50 uM zinc acetate, 200 nM TF, 25 C, 1 h; high values mean tight binding", "conditions": "protein: recombinant; tags: N-terminal polyhistidine and DsRed monomer fusion (pET32a); label: CyDye5-dUTP incorporated in the synthesized complementary strand; 3' TTTTT single-stranded linker to array surface; dsDNA, one strand shown", "summary_of_the_method": "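Polyhistidine-tagged DsRed fusions of transcription factors, joined at the N-terminus, were expressed in E. coli BL21-CodonPlus and isolated on Ni–NTA. They were incubated at 200 nM for 1 h at 25 °C on a custom Agilent array, double-stranded and BSA-blocked, in PBS with 2% BSA, salmon testes DNA and 50 µM zinc acetate. The binding signal is per-feature fluorescence intensity (arbitrary units) read on an Axon 4000B scanner after washing.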", "values": [
      {"sequence": "AATAAATTGTGTGGAAATTTAGCTTGCCCAATCAGATTGACGGAGTCACCTAGTGCAG", "binding signal": "16000 fluorescence intensity (a.u.)"},
      {"sequence": "AATAATGAATTTAAAATAAAATAAAACTGCATGCAAGCGACGGAGTCACCTAGTGCAG", "binding signal": "5650 fluorescence intensity (a.u.)"},
      {"sequence": "AATAAAAGATTATCATATCTAAATAGAAGATATACCATCTCGGAGTCACCTAGTGCAG", "binding signal": "4160 fluorescence intensity (a.u.)"},
      {"sequence": "GTTAATTGATTAGCAAAAGGTACTATACATATATTCTTTTCGGAGTCACCTAGTGCAG", "binding signal": "33800 fluorescence intensity (a.u.)"},
      {"sequence": "TTATTAATTCCATAATCAGAACTTTGATGTGATATAACCTCGGAGTCACCTAGTGCAG", "binding signal": "9130 fluorescence intensity (a.u.)"},
      {"sequence": "AATTAATTTGTCATTAGTAAATGTTTACTGTAGCACCACACGGAGTCACCTAGTGCAG", "binding signal": "42000 fluorescence intensity (a.u.)"},
      {"sequence": "GTCTCTGTCTCTCGCTCTGATTGAAGTGTTCTGCTGCCATCGGAGTCACCTAGTGCAG", "binding signal": "20400 fluorescence intensity (a.u.)"},
      {"sequence": "GGGGATAATTTTGTAGCTCGATGACAAGTTGATTTGGTGTCGGAGTCACCTAGTGCAG", "binding signal": "19200 fluorescence intensity (a.u.)"},
      {"sequence": "ATCTATAATTAGATTGATATGATTATCTTGTGTACAACAACGGAGTCACCTAGTGCAG", "binding signal": "37800 fluorescence intensity (a.u.)"},
      {"sequence": "GCTATTAGATTGACTATATATGAATTGGAGCTAGTAGTTGCGGAGTCACCTAGTGCAG", "binding signal": "42900 fluorescence intensity (a.u.)"},
      {"sequence": "ACATTAATGATTAGAGACCATATTGTCATCAACTATTGTACGGAGTCACCTAGTGCAG", "binding signal": "30800 fluorescence intensity (a.u.)"},
      {"sequence": "CGGGCTTCTTGATTTGCGGATTGTTGTTGTGGATCGCCAGCGGAGTCACCTAGTGCAG", "binding signal": "5040 fluorescence intensity (a.u.)"},
      {"sequence": "CCGTGCTGCATGATTGACCAAACAGACCATGTTGGTTTTGCGGAGTCACCTAGTGCAG", "binding signal": "29000 fluorescence intensity (a.u.)"},
      {"sequence": "ACAAAATAAAATGATGGGCATTTTCTTCAGTTACAATTTCCGGAGTCACCTAGTGCAG", "binding signal": "3910 fluorescence intensity (a.u.)"},
      {"sequence": "TGCCCTTACCTGTGGTTTCTCCCGCGGCGGCGGGGTGGAGCGGAGTCACCTAGTGCAG", "binding signal": "65500 fluorescence intensity (a.u.)"},
      {"sequence": "GCAATAATAATTACTGATAGCCACCACTATCAATAATAATCGGAGTCACCTAGTGCAG", "binding signal": "12600 fluorescence intensity (a.u.)"},
      {"sequence": "TAAAATTAACGTGGACACTAATCTAGTTTAGACTTTGATTCGGAGTCACCTAGTGCAG", "binding signal": "15500 fluorescence intensity (a.u.)"},
      {"sequence": "CTCTTGATTGTATCCTTAGGCACTTTGTATATTCTCGAGTCGGAGTCACCTAGTGCAG", "binding signal": "31700 fluorescence intensity (a.u.)"},
      {"sequence": "ATGCCTGATTGGAAATCTACTATTACTATTCATGATACCGCGGAGTCACCTAGTGCAG", "binding signal": "58500 fluorescence intensity (a.u.)"},
      {"sequence": "GGTAATAGAGAGACCACTAATAAAGATTGTTGTACCTGTGCGGAGTCACCTAGTGCAG", "binding signal": "3690 fluorescence intensity (a.u.)"},
      {"sequence": "TTGTAATTAGTAGGGTGATTACTATTTGGTAATCATAAGTCGGAGTCACCTAGTGCAG", "binding signal": "33000 fluorescence intensity (a.u.)"},
      {"sequence": "CCTGTTGATTGGATATCTGGAACCTGAAATCCTGAATACGCGGAGTCACCTAGTGCAG", "binding signal": "55800 fluorescence intensity (a.u.)"},
      {"sequence": "TGTTAATTTGAAATTTGGAAGATGTAATTAACTGTTGCCACGGAGTCACCTAGTGCAG", "binding signal": "46900 fluorescence intensity (a.u.)"},
      {"sequence": "TGTATTTGATTGAAACTGTTCATACTATAAACATGCTGGGCGGAGTCACCTAGTGCAG", "binding signal": "57900 fluorescence intensity (a.u.)"},
      {"sequence": "TCAAGCTGCTAATCAATTGATATCAACTATATTATGGAAACGGAGTCACCTAGTGCAG", "binding signal": "14600 fluorescence intensity (a.u.)"},
      {"sequence": "AATAATTAATTAATCATAGCTTGCAACTGCATATGTAGGGCGGAGTCACCTAGTGCAG", "binding signal": "56700 fluorescence intensity (a.u.)"},
      {"sequence": "TTTGTGATTAAGCTCTTGGTCTCGTCTCCGCGAGCTCAGCCGGAGTCACCTAGTGCAG", "binding signal": "5540 fluorescence intensity (a.u.)"},
      {"sequence": "GCTCTGATTAATTTCAAACTTCGATTATGGACTAGTCAACCGGAGTCACCTAGTGCAG", "binding signal": "53400 fluorescence intensity (a.u.)"},
      {"sequence": "ATAAAATGTAAATTATGCTTAAAATGCTTTTAGTGATAAACGGAGTCACCTAGTGCAG", "binding signal": "4750 fluorescence intensity (a.u.)"},
      {"sequence": "CAGATTAAAATTTCTGCTCAAGCTAGCCATCGATCATCTGCGGAGTCACCTAGTGCAG", "binding signal": "3930 fluorescence intensity (a.u.)"},
      {"sequence": "AGAGTTCTGATTGAATTTGAACAGAAGCGGTGCTTTTGGACGGAGTCACCTAGTGCAG", "binding signal": "38800 fluorescence intensity (a.u.)"},
      {"sequence": "ATGTAAATTACTTTTAGGCTTTATTGAATTACTTTTATATCGGAGTCACCTAGTGCAG", "binding signal": "7630 fluorescence intensity (a.u.)"},
      {"sequence": "GCCTTAACTTTGTGATCATATCTTCATCTTCATTAGGCCTCGGAGTCACCTAGTGCAG", "binding signal": "4300 fluorescence intensity (a.u.)"},
      {"sequence": "ATACTGCTGTAACATTTGATTGGATTGAAAGGATATCGCTCGGAGTCACCTAGTGCAG", "binding signal": "20500 fluorescence intensity (a.u.)"},
      {"sequence": "GTGTGATTTGCTAATTGGGTTTGTTATGAAGCTGGTTATCCGGAGTCACCTAGTGCAG", "binding signal": "54000 fluorescence intensity (a.u.)"},
      {"sequence": "GCAAATGTAGGTAAGATTGAGATTGACTTTATGTGGGTCCCGGAGTCACCTAGTGCAG", "binding signal": "12500 fluorescence intensity (a.u.)"},
      {"sequence": "ATACTAATTATACGGTCACACCTATCCGTTGCATGATGCACGGAGTCACCTAGTGCAG", "binding signal": "21100 fluorescence intensity (a.u.)"},
      {"sequence": "GATGTGACTGAAAAGTTGTATGTGTATGACAGGTTGATGTCGGAGTCACCTAGTGCAG", "binding signal": "8260 fluorescence intensity (a.u.)"},
      {"sequence": "CGAAATTATAATGATTAAACAAAATTGATCGATATAACTACGGAGTCACCTAGTGCAG", "binding signal": "41000 fluorescence intensity (a.u.)"},
      {"sequence": "ACCGTAACCTGATTGATAATTTACTGATTTACTCATTGTTCGGAGTCACCTAGTGCAG", "binding signal": "64700 fluorescence intensity (a.u.)"},
      {"sequence": "TGTTGGTTAAGTAATTAATTAAGTCTTGGCTATTGGCGATCGGAGTCACCTAGTGCAG", "binding signal": "13500 fluorescence intensity (a.u.)"},
      {"sequence": "CACTGACGGAGAAATTTACCGGTCAATGGCCGTCGTCGGTCGGAGTCACCTAGTGCAG", "binding signal": "18000 fluorescence intensity (a.u.)"}
    ]}
  ]
}
